# Assay results from PubChem BioAssay (NCATS).
# Several values for one entry are separate records, joined by “and”; a condition that tells them apart may be missing. Identical values can stand only once. Results filed as inconclusive are left out. Entries that show only a call come without a potency. Activity calls are given as the source filed them. Unless noted, calls come from the whole dose curve; as a rule, active = well fitted cell-killing curve with a large enough effect; inconclusive = small, poorly fitted or top-dose-only effect; inactive = flat fitted curve, though single readings scatter.
# How the values were obtained:
# [1] = Cell Viability - LYMP2-015 (AID 971); note: nearly all actives have a fitted effect of over 55% in size
# Procedure, shortened: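 Luminescent ATP read-out (CellTiter-Glo) served as the viability measure after lymphoblastoid cells were exposed to compounds for 24 hours at 37 C. Concentration-response data were fitted with the Hill equation to give AC50.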
# [2] = Cell Viability - LYMP2-017 (AID 972); note: series mostly up to about 92 µM; nearly all actives have a fitted effect of over 55% in size
# Procedure, shortened: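 2500 cells/well, 5 h 37 C; cpd 24 h 37 C in complete medium; CellTiter-Glo, 30 min RT; luminescence (ATP). AC50 via Hill fit, qHTS.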
# [3] = Cell Viability - LYMP2-019 (AID 973); note: nearly all actives have a fitted effect of over 55% in size
# Procedure, shortened: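 Luminescent ATP read-out (CellTiter-Glo, 30 min room temperature) served as the viability measure after 24 hr treatment of lymphoblastoid cells at 37 C. Concentration-response data were fitted to the Hill equation for AC50.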
# [4] = Cell Viability - LYMP2-021 (AID 974);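 note: compound exposure lasts 24 hours at 37 °C; nearly all actives have a fitted effect of over 55% in size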
# Procedure, shortened: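 Plate 2500 lymphoblastoid cells per well and incubate 5 hr at 37 C. Add compounds over a concentration range and incubate 24 hr at 37 C. Add CellTiter-Glo, wait 30 min at room temperature, read luminescence.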
# [5] = Cell Viability - LYMP2-023 (AID 975)
# Procedure, shortened: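 2500 cells/well, 5 hr 37 C; cpd 24 hr 37 C; CellTiter-Glo, 30 min RT; luminescence. qHTS conc-response, Hill fit -> AC50. Pos ctrl tetraoctylammonium bromide.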
# [6] = Cell Viability - LYMP2-025 (AID 976); note: series mostly up to about 92 µM
# Procedure, shortened: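 Seed 2500 LYMP2-025 cells/well; 5 hr at 37 C; add compound; 24 hr at 37 C; add CellTiter-Glo; 30 min RT; read luminescence. AC50 from Hill-modelled concentration-response.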
# [7] = Cell Viability - LYMP2-002 (AID 977);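 note: series mostly up to about 92 µM; compound exposure lasted 24 h at 37 °C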
# Procedure, shortened: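 Cytotoxicity is scored as concentration-dependent loss of cellular ATP in a human lymphoblastoid line after 24 hr compound treatment at 37 C. AC50 is obtained by modelling concentration-response data with the Hill equation.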
# [8] = Cell Viability - LYMP2-006 (AID 978); note: series mostly up to about 92 µM; nearly all actives have a fitted effect of over 60% in size
# Procedure, shortened: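 In this cytotoxicity screen, the human lymphoblastoid line grew in complete medium with test compounds for 24 hr at 37 C. Cellular ATP served as the viability signal.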
# [9] = Cell Viability - LYMP2-007 (AID 979);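 note: cells exposed to compound for 24 h before reading; nearly all actives have a fitted effect of over 60% in size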
# Procedure, shortened: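 Luminescent ATP signal (CellTiter-Glo) serves as the viability read-out after 24 hr compound treatment of lymphoblastoid cells in complete medium at 37 C. Concentration-response data were fitted to the Hill equation to give AC50 values.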
# [10] = Cell Viability - LYMP2-008 (AID 980); note: nearly all actives have a fitted effect of over 60% in size
# Procedure, shortened: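 qHTS, human lymphoblastoid line, 2500 cells/well; 5 hr preincubation, 24 hr compound, 37 C. CellTiter-Glo ATP luminescence. AC50 via Hill equation. Tetraoctylammonium bromide positive control.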
# [11] = Cell Viability - LYMP2-010 (AID 981); note: nearly all actives have a fitted effect of over 55% in size
# Procedure, shortened: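 Luminescent ATP signal (CellTiter-Glo) served as the viability read-out. Cells of the human lymphoblastoid line were treated with compound over a concentration range for 24 hours at 37 C, and AC50 values came from Hill-equation modeling.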
# [12] = Cell Viability - LYMP2-014 (AID 983); note: series mostly up to about 92 µM; nearly all actives have a fitted effect of over 50% in size
# Procedure, shortened: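 Luminescent ATP signal (CellTiter-Glo, 30 min at room temperature) serves as the viability read-out after 24 hr compound exposure at 37 C. Cells were seeded at 2500 per well and settled 5 hr beforehand.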
# [13] = Cell Viability - LYMP2-016 (AID 984); note: nearly all actives have a fitted effect of over 55% in size
# Procedure, shortened: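 Concentration-dependent ATP depletion measured in LYMP2-016 lymphoblastoid cells, 24 h, 37 C; luciferase-based luminescent detection; Hill-equation AC50.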
# [14] = Cell Viability - LYMP2-018 (AID 985); note: nearly all actives have a fitted effect of over 50% in size
# Procedure, shortened: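 Luminescent ATP signal (CellTiter-Glo, read after 30 min at room temperature) reports viable cells after 24 hr compound treatment at 37 C. Concentration-response data were fitted to the standard Hill equation for AC50.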
# [15] = Cell Viability - LYMP2-020 (AID 986)
# Procedure, shortened: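 Luminescent ATP signal (CellTiter-Glo, 30 min at room temperature) is the read-out after 24 h compound treatment of lymphoblastoid cells at 37 C. AC50 values come from Hill-equation fits across concentrations.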
# [16] = Cell Viability - LYMP2-022 (AID 987); note: nearly all actives have a fitted effect of over 55% in size
# Procedure, shortened: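 qHTS: human lymphoblastoid cells 2500/well; 5 hr 37 C; cpd added; 24 hr 37 C; CellTiter-Glo, 30 min RT; luminescence. AC50 via Hill fit; tetraoctylammonium bromide positive ctrl.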
# [17] = Cell Viability - LYMP2-024 (AID 988); note: nearly all actives have a fitted effect of over 60% in size
# Procedure, shortened: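 Steps: seed 2500 cells/well, 5 hr 37 C; add compound, 24 hr 37 C; add CellTiter-Glo, 30 min room temperature; read luminescence. AC50 derived by Hill modelling of concentration-dependent ATP loss.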
# [18] = Cell Viability - LYMP2-026 (AID 989); note: nearly all actives have a fitted effect of over 50% in size
# Procedure, shortened: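 Luminescent ATP signal (CellTiter-Glo, 30 min room temperature) measures viable lymphoblastoid cells after 24 hr compound treatment at 37 C. Decreased ATP reflects acute toxicity; AC50 values come from Hill-equation modeling.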
# [19] = Cell Viability - LYMP1-002 - Assay at 24 hr (AID 993)
# Procedure, shortened: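 Cells plated 2500/well, 5 hr 37 C; compounds added, 24 hr 37 C; CellTiter-Glo added, 30 min RT; luminescence read. Tetraoctylammonium bromide positive control. Hill-equation AC50.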
# [20] = Cell Viability - LYMP1-002 - Assay at 40 hr (AID 994); note: nearly all actives have a fitted effect of over 60% in size
# Procedure, shortened: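 Luminescent ATP signal served as the viability readout, with decreases taken as toxicity. Cells were treated with compounds across a concentration range for 40 hours at 37 C, and AC50 values came from standard Hill modeling.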
# [21] = target: Estrogen receptor (Homo sapiens) (UniProt P03372); assay: qHTS assay for small molecule antagonists of estrogen receptor alpha signaling (AID 588513; active = well fitted curve in the direction sought with a large enough effect in the signal ratio, with a control signal flat, not every such curve was filed as active; the % refers to the signal ratio)
# Procedure, shortened: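 Antagonist-mode qHTS in ER-alpha-UAS-bla HEK 293 cells: compound titration, 0.5nM estradiol for 18 h, CCF4 fluorescence, Hill-derived IC50.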
# [22] = target: Estrogen receptor (Homo sapiens) (UniProt P03372); assay: qHTS assay for small molecule agonists of estrogen receptor alpha signaling (AID 588514; calls by dose curve; note: potency is the fitted concentration of half-maximal effect; nearly all actives have a fitted effect of over 70% in size)
# Procedure, shortened: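 Cells were plated at 5000/well, incubated 4 hrs at 37 C, dosed with compound titration series, incubated 18 hrs at 37 C, loaded with CCF4 dye for 2 hrs at RT, then fluorescence was read.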
# [23] = target: Bile acid receptor (Homo sapiens) (UniProt Q96RI1); assay: qHTS assay for small molecule antagonists of farnesoid X receptor signaling (AID 588526; calls by dose curve)
# Procedure, shortened: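 Beta-lactamase reporter antagonist mode: HEK293T FXR-UAS-bla cells, titrated compound, CDCA stimulation, 16 h 37 C, CCF4 dye 2 h RT. Data normalized to CDCA 50 uM and DMSO; Hill-fit IC50.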
# [24] = target: Glucocorticoid receptor (Homo sapiens) (UniProt P04150); assay: qHTS assay for small molecule agonists of glucocorticoid receptor signaling (AID 588532; active = well fitted curve in the direction sought with a large enough effect in the signal ratio, with a control signal flat; the % refers to the signal ratio); settings: HeLa MMTV-bla, beta-lactamase ratio, agonist, 18 h; stronger effect = higher value; percent of dexamethasone control, DMSO zero
# Procedure, shortened: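 Agonist-mode qHTS: GRE-driven beta-lactamase in HeLa cells exposed 18 h to titrated compounds (up to 92 uM), then CCF4 ratio read after 2 h at RT; Hill-fitted EC50, efficacy relative to 0.1 uM dexamethasone.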
# [25] = target: Glucocorticoid receptor (Homo sapiens) (UniProt P04150); assay: qHTS assay for small molecule antagonists of glucocorticoid receptor signaling (AID 588533; active = well fitted inhibition curve with a large enough effect in the signal ratio, with a control signal flat, not every such curve was filed as active; the % refers to the signal ratio;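 note: cells stimulated with 2 nM dexamethasone as agonist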)
# Procedure, shortened: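 Antagonist-mode qHTS: compound titrations added to GRE-bla HeLa cells, then dexamethasone 2 nM final; 18 h, 37 C. CCF4 FRET fluorescence normalized to dexamethasone and DMSO; IC50 from Hill fit.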
# [26] = qHTS assay for small molecule antagonists of peroxisome proliferator-activated receptor delta signaling (AID 588535); settings: HEK293T PPARd-UAS-bla, beta-lactamase FRET ratio, 18 h; 460 nm channel;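 note: cells co-treated with a PPAR-delta agonist as stimulator during compound exposure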
# Procedure, shortened: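 HEK293T PPAR-delta-UAS-bla cells, 4000/well, 2% charcoal/dextran FBS; 5 h 37 C; cpd titration; 18 h 37 C; CCF4 2 h RT; FI 460/530 nm; Hill fit → IC50, efficacy.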
# Glucocorticoid receptor (Homo sapiens), sequence (P04150 whole entry, looked up): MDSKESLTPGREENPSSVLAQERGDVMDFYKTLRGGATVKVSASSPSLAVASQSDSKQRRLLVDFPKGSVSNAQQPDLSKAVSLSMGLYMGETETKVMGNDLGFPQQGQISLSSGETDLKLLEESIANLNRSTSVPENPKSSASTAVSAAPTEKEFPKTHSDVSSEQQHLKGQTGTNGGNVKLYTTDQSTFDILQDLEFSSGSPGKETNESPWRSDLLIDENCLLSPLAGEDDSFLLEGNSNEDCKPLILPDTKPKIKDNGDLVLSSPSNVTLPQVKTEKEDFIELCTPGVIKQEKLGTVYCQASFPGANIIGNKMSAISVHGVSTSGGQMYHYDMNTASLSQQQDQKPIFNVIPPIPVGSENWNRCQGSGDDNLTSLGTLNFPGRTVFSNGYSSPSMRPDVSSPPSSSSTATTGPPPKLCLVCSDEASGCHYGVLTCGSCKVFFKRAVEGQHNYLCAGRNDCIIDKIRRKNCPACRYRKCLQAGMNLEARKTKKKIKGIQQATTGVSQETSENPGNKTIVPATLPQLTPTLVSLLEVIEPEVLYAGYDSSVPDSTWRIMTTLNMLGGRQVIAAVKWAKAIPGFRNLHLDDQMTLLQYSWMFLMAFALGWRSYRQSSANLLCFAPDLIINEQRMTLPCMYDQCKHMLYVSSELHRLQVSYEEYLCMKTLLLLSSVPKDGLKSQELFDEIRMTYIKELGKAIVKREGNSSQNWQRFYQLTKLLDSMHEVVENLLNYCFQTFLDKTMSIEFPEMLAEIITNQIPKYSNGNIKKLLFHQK
# Estrogen receptor (Homo sapiens), sequence (P03372 whole entry, looked up): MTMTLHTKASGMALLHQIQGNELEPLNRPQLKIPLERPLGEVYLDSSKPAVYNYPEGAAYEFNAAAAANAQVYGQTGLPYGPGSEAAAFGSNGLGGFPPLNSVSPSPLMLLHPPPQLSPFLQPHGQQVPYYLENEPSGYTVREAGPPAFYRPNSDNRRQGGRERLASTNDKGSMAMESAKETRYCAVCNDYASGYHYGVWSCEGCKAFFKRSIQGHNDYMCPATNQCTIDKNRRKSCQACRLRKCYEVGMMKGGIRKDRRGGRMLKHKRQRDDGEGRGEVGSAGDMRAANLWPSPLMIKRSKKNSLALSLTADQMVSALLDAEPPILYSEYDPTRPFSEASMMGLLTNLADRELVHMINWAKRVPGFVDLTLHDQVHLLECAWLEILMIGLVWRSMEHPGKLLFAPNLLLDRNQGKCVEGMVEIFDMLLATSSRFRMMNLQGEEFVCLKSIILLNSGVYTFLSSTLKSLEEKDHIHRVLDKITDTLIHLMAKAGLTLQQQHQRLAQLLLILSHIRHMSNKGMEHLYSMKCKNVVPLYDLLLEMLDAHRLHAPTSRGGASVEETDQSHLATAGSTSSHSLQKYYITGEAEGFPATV
# Bile acid receptor (Homo sapiens), sequence (Q96RI1 whole entry, looked up): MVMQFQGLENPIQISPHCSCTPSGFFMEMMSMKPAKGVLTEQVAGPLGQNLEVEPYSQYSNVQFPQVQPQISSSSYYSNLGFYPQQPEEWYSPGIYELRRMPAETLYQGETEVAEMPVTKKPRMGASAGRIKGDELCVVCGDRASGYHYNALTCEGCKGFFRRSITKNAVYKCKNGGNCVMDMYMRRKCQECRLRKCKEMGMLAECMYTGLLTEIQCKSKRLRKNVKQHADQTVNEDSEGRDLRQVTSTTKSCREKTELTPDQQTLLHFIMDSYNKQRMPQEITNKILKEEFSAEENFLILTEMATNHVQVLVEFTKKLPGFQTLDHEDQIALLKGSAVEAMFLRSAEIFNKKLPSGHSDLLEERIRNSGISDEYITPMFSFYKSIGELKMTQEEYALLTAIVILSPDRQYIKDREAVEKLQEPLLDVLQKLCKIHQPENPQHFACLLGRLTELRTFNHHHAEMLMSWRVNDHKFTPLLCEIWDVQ
smiles,measurement,setting,value
CC(CCC(=O)O)(c1ccc(O)cc1)c1ccc(O)cc1,Potency,[1],inactive
same,Potency,[2],inactive
same,Potency,[3],inactive
same,Potency,[4],inactive
same,Potency,[5],inactive
same,Potency,[6],inactive
same,Potency,[7],inactive
same,Potency,[8],inactive
same,Potency,[9],inactive
same,Potency,[10],inactive
same,Potency,[11],inactive
same,Potency,[12],inactive
same,Potency,[13],inactive
same,Potency,[14],inactive
same,Potency,[15],inactive
same,Potency,[16],inactive
same,Potency,[17],inactive
same,Potency,[18],inactive
same,Potency,[19],inactive
same,Potency,[20],inactive
same,outcome,[21],inactive
same,Potency,[22],12.6 µM (active)
same,Potency,[23],inactive
same,activation,[24],3.51% (inactive) and -3.34% (inactive)
same,Potency,[25],inactive
same,max response,[26],-42.6% and 42.4%
